Compound activity from PubChem BioAssay.
GLS inhibitor – blocks human kidney-isoform glutaminase activity | Potency, µM (titrated, usually from 45.5 µM), actives largely listed as inhibitors | GLS enzymatic activity, qHTS titration | 410,000 tested, 0.21% active | O94925
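Human kidney-isoform GLS in 45 mM KH2PO4 pH 8.2, 0.02% Tween-20, with compound, started with 1mM L-Glutamine (added stock). Glutamate oxidase/HRP/Amplex red coupled fluorescence read at start and after 30 min at RT.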
JMJD2A Tudor – blocks the human JMJD2A Tudor domain. AlphaScreen JMJD2A-Tudor / H3K4me3 peptide binding. Potency, µM (top dose mostly 114 µM), most hits filed as inhibitors. O75164. 390,000 tested, 4.4% active; note: nearly all actives have a fitted effect of over 50% in size
BAZ2B block – BAZ2B (human) inhibition; Q9UIF8; AlphaScreen BAZ2B-H3K14Ac peptide displacement; Potency, µM (doses to about 114 µM), actives largely listed as inhibitors; 360,000 tested, 4.4% active; note: nearly all actives have a fitted effect of over 60% in size
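AlphaScreen luminescence quantifies BAZ2B engagement of H3K14Ac peptide; the protein and biotinylated peptide are both at 50 nM final, buffer PBS pH 7.4 with 0.01% Tween-20, all steps at room temperature.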
HP1b binding inh – HP1-beta chromodomain-methylated histone interaction inhibition; P83916; AlphaScreen HP1-beta / biotin-H3K9me3 peptide binding; Potency, µM (titrated, usually from 114 µM), usual class: inhibitors; 390,000 tested, 0.56% active; AID 540317; note: nearly all actives have a fitted effect of over 70% in size
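Compound inhibition of the preformed complex between 50 nM HP1-beta and 50 nM biotinylated H3K9me3 peptide was read by AlphaScreen. Buffer was PBS pH 7.4 with 0.01% Tween-20. Incubations ran 30 min at room temperature, with 10 ug/mL donor/acceptor beads.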
G9a block – inhibitors of human histone lysine methyltransferase G9a; Potency, µM (titrated, usually from 102 µM), actives largely listed as inhibitors; G9a H3K9 monomethylation, AlphaScreen, 2 h; AID 504332; 350,000 tested, 8.8% active; note: nearly all actives have a fitted effect of over 75% in size
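G9a (20 nM) was preincubated 15 min with compound, then reacted 2 h at room temperature with 500 nM biotin-H3K9 peptide and 20 µM SAM. Monomethyl-H3K9 detected by AlphaScreen using anti-H3K9me1 antibody.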
Large screens that a line does not name were inactive. Hits are enriched below; roughly 10% of the tested compounds scored in any of these assays. Calls come from the whole dose curve; as a rule, active = well fitted curve in the direction sought with a large enough effect; inconclusive = small, poorly fitted or top-dose-only effect, or another doubt; inactive = no such curve, though single readings can be large; an effect the other way counts as inactive or inconclusive.

CCOc1ccc(Cc2n[nH]c(=S)n2Cc2ccccc2)cc1	JMJD2A Tudor 44.7µM, G9a block 1.12µM
Cc1ccc(Nc2c(-c3ccco3)nc3ccccn23)cc1	JMJD2A Tudor inconclusive, BAZ2B block inconclusive, G9a block 39.8µM
C/C(=N\N=c1/scc(C)n1Cc1ccco1)c1cccc([N+](=O)[O-])c1	JMJD2A Tudor 25µM, BAZ2B block 10µM, HP1b binding inh inconclusive, G9a block inconclusive
Nc1nc(C(=O)N2CCOCC2)nn1S(=O)(=O)c1ccccc1	JMJD2A Tudor 20µM, BAZ2B block 50.1µM, G9a block 17.8µM
Cc1ccc(C(=O)CSc2nsc(C)c2C#N)cc1	G9a block 4.5µM
O=C(N/N=C/c1ccc(OC(F)F)cc1OC(F)F)NC1CCCCC1	none
CCc1ccc(NC(=O)CSc2ncc(S(=O)(=O)c3cc(C)ccc3C)c(=O)[nH]2)cc1	none
COc1ccccc1C(=O)OCc1cc(=O)n2c(C)csc2n1	none
Cc1n[nH]c(=S)n1-c1cccc(Cl)c1	JMJD2A Tudor 7.9µM, G9a block 4µM
OCCN1CCN(c2nc(-c3ccccc3O)nc3ccccc23)CC1	none
Cc1cc(-c2n[nH]c(=S)n2-c2ccccc2)nn1C	JMJD2A Tudor 3.2µM, G9a block 8.9µM
COC(=O)C1C[C@@H]2C3=C(C(=O)[C@@](C)(NC(=O)c4ccccc4)C3[C@H](C(=O)OC)C1)[C@H](C)n1c(=O)n(-c3ccccc3)c(=O)n12 (stereo partly drawn)	none (no result: GLS inhibitor, BAZ2B block, G9a block)
CC(NC(=O)COc1ccc(-c2nnco2)cc1)c1ccc(Cl)cc1Cl (stereo not drawn)	G9a block 45µM
CCN(CC)S(=O)(=O)c1ccc(N2CCCC2)c(NC(=O)C2=COCCO2)c1	G9a block 50.1µM
CCN1C(=O)C(Cc2nc3ccccc3c(=O)n2C)c2cc(C)ccc21 (stereo not drawn)	none
N#Cc1ccccc1S(=O)(=O)N1CCN(Cc2cccs2)CC1	none (no result: JMJD2A Tudor, BAZ2B block, HP1b binding inh, G9a block)
CN1C(=O)C(c2nnc(Nc3cccc4ccccc34)s2)C2CC1(C)Oc1ccccc12 (stereo not drawn)	JMJD2A Tudor inconclusive, G9a block 45µM
S=c1[nH]nc(-c2cc(-c3ccccc3)n[nH]2)n1/N=C/c1cccs1	GLS inhibitor inconclusive, JMJD2A Tudor inconclusive, G9a block 1.6µM
CC(=O)Nc1ccc(N2C(=O)c3cccc4c(O)ccc(c34)C2=O)cc1	JMJD2A Tudor inconclusive, BAZ2B block 50µM, G9a block inconclusive
COc1cccc(/C=N/n2c(C3CCCCC3)n[nH]c2=S)c1	JMJD2A Tudor 32µM, G9a block 2.5µM
COc1ccccc1C(=O)Nc1nc(C)cc(C)n1	none (no result: BAZ2B block, G9a block)
O=c1oc2c(CN3CCOCC3)c(O)c(Cl)cc2c2c1CCCC2	G9a block 79µM
Cc1oc(C)c2c(=O)cc(-c3ccc4c(c3)OCO4)cc(OC(=O)c3ccccc3Br)c12	JMJD2A Tudor inconclusive, BAZ2B block inconclusive, G9a block 13µM
CCOc1ccc(/C=C/c2nc(C#N)c(Nc3ccc(OCC)cc3)o2)cc1	none
CC[C@H](C)[C@H](NC(=O)[C@H](CCCN=C(N)N)NC(=O)[C@H](CCCN=C(N)N)NC(=O)[C@H](CC(C)C)NC(=O)[C@H](Cc1ccccc1)NC(=O)CNC(=O)CN)C(=O)N[C@@H](CCCN=C(N)N)C(=O)N1CCC[C@H]1C(=O)N[C@@H](CCCCN)C(=O)N[C@@H](CC(C)C)C(=O)N[C@@H](CCCCN)C(=O)O	none (no result: GLS inhibitor, JMJD2A Tudor, BAZ2B block, HP1b binding inh)
CCN(CC)C(=O)c1c(NC(=O)c2ccccc2F)sc2c1CCC(C(C)(C)C)C2 (stereo not drawn)	none
Oc1ccccc1CNc1cnc2ccccc2c1	none
O=C(c1ccc([N+](=O)[O-])s1)N1CCN(c2ccc(C(F)(F)F)cn2)CC1	none
C=CCCCCCCCCC(=O)OC	none (no result: JMJD2A Tudor, BAZ2B block, HP1b binding inh)
O=C(Nc1ccc([N+](=O)[O-])cc1)Nc1nc(-c2ccc(Cl)s2)cs1	G9a block 16µM
C[C@H](NC(=O)c1nc[nH]c1C(=O)N1CCNCC1)C(=O)OCc1ccccc1	JMJD2A Tudor 35.5µM, BAZ2B block 56.2µM
COc1cccc(/C=N/Nc2nnc(C)n2N)c1OCc1ccccc1Cl	G9a block 22µM
Cn1c(N)c(N=O)c(=O)n(C)c1=O	G9a block 50µM
N#Cc1c(Nc2ccccc2)sc(C(=O)C2CC2)c1N	G9a block 79.4µM
CC(=O)NCCNc1ncncc1-c1ccc(N(C)C)cc1	none (no result: GLS inhibitor, JMJD2A Tudor, BAZ2B block, HP1b binding inh)
COC(=O)c1nc(NC(=O)c2ccccc2Br)n[nH]1	G9a block inconclusive
S=C(NCc1ccc2[nH]c3c(c2c1)CCCC3)Nc1ccccc1	JMJD2A Tudor 35µM, BAZ2B block 32µM, HP1b binding inh inconclusive, G9a block inconclusive
c1cc2c3c(cccc3c1)NC1(CCC3(CC1)Nc1cccc4cccc(c14)N3)N2	JMJD2A Tudor 50.1µM, BAZ2B block 28.2µM, HP1b binding inh inconclusive
O=C(c1ccc([N+](=O)[O-])cc1)N1CCN(Cc2ccccc2)CC1	none
CCN(CC)CCN1C(=O)C(O)=C(C(=O)c2cccs2)C1c1ccccn1 (stereo not drawn)	JMJD2A Tudor inconclusive, BAZ2B block 50.1µM, G9a block 31.6µM
NS(=O)(=O)c1ccc(NC(=S)NC(=O)c2ccc(Br)o2)cc1	G9a block inconclusive
Fc1ccc(-n2cc(-c3ccccc3)c3c(N4CCOCC4)ncnc32)cc1	BAZ2B block inconclusive
Cc1ccccc1Nc1nnc(SCC(=O)c2ccc(O)cc2O)s1	G9a block 8.91µM
CCOC(=O)N1CCC(=NNc2ccc(S(N)(=O)=O)cc2[N+](=O)[O-])CC1	G9a block inconclusive
O=c1[nH][nH]c(=O)c(Cl)c1Cl	none (no result: BAZ2B block, G9a block)
Cc1ccc(Cl)c(OC(=O)c2ccc(N3CCOCC3)c([N+](=O)[O-])c2)c1	JMJD2A Tudor inconclusive, BAZ2B block inconclusive, HP1b binding inh inconclusive, G9a block 28µM
CC(=O)N1CCN(C(=O)CC2OC(=O)c3ccccc32)CC1 (stereo not drawn)	BAZ2B block inconclusive, G9a block 40µM
COc1ccc(C)cc1N1CC(C(=O)Nc2ccccc2C(=O)NC2CC2)CC1=O (stereo not drawn)	none
O=C(c1ccco1)N1CCN(Cc2ccccc2Br)CC1	JMJD2A Tudor 8.9µM, BAZ2B block 32µM, HP1b binding inh inconclusive, G9a block 20µM
Oc1cccc(/C=N/n2c(C3CCCCC3)n[nH]c2=S)c1	JMJD2A Tudor 32µM, G9a block 2µM
COc1ccc(CN(C(=O)COc2ccc(C)c(C)c2)C2CCS(=O)(=O)C2)cc1OC (stereo not drawn)	none
COc1ccc(CCC(C)NCc2cccc(Br)c2)cc1 (stereo not drawn)	none (no result: G9a block)
CCCCN1C(=O)C(=O)NC[C@@H]1Cc1ccc(O)cc1	none (no result: JMJD2A Tudor, BAZ2B block, HP1b binding inh, G9a block)
N#Cc1c(NC(=O)CCC(=O)O)sc2c1CCCCC2	JMJD2A Tudor 44.7µM, BAZ2B block inconclusive, HP1b binding inh inconclusive, G9a block 44.7µM
CCN(CC)S(=O)(=O)c1ccc(N2CCOCC2)c(NC(=O)c2ccc(N3CCCC3=O)cc2)c1	G9a block 50.1µM
COc1ccc(NC(=O)Cn2ncc3c(C)n(Cc4cccc(Cl)c4)c(C)c3c2=O)cc1	none
